# PubChem BioAssay (NCATS)
# Results filed as inconclusive are left out. Where a call stands in place of a potency, no number is given. Activity calls are given as the source filed them. Unless noted, the call rests on the fitted dose curve; in most records, active means well fitted curve in the direction sought with a large enough effect; inconclusive means small, poorly fitted or top-dose-only effect, or another doubt; inactive means no such curve, though single readings can be large; an effect the other way counts as inactive or inconclusive.
# Columns and labels:
# [1] = Primary qHTS for inhibitors of nuclear receptor binding SET domain protein 2 (NSD2) in an isogenic RCH-ACV NSD2 p.E1099K mutant (9B) (AID 1645876); further: potency means the concentration at half of the fitted maximal effect; nearly all actives have a fitted effect of over 70% in size
# [2] = Primary qHTS for inhibitors of nuclear receptor binding SET domain protein 2 (NSD2) in an RCH-ACV wild type WT cells (2C) (AID 1645877); further: potency means the concentration at half of the fitted maximal effect; nearly all actives have a fitted effect of over 70% in size
# [3] = target: Phospholipid hydroperoxide glutathione peroxidase GPX4 (Homo sapiens) (UniProt P36969); experiment: Primary qHTS Assay for Inhibitors of Recombinant Selenoprotein Glutathione Peroxidase 4 (GPX4) (AID 1845192); conditions: outcome: dose series up to 50 µM unless noted; further: nearly all actives have a fitted effect of over 65% in size
# Method in brief: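 GR-coupled assay: recombinant GPX4 preincubated 30 min with compound at room temperature; final 200 nM GPX4, 1 mM GSH, 0.5 mM cumene hydroperoxide, 0.5 mM NADPH, 100 nM GR, 0.01% BSA, pH 7.5 Tris. NADPH fluorescence (340/450 nm) read at 0 and 15 min.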
# [4] = qHTS drug screen for cell cycle checkpoint inhibitors in PARPi-resistant BRCA-mutant ovarian cancer cell lines. (AID 1963452; calls by dose curve; further: potency means the concentration at half of the fitted maximal effect); conditions: PEO1/OlaR viability, CellTiter-Glo luminescence, 96 h; for Z-AUC: stronger effect = lower value
# Method in brief: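 PEO1, PEO4 and PEO1/OlaR ovarian cancer cells, 600 per well, exposed 96 h at 37C to a dilution series. Viability read by CellTiter-Glo luminescence, normalized to DMSO and empty wells; activity summarized as Z-AUC.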
# [5] = qHTS assay to identify inhibitors of the type 1 interferon - major histocompatibility complex class I in skeletal muscle: Counter screen cell viability and HiBit confirmation (AID 1347412); conditions: iHSKM muscle cells + IFN-b, HiBiT or CellTiter-Glo, 24 h; for activity change, negative = inhibition: Viability, at 45.9 µM (top of the series); further: potency means the concentration at half of the fitted maximal effect; on all read-outs here: nearly all actives have a fitted effect of over 60% in size
# Method in brief: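 After 24 h with human IFN-beta (4 ng/ml) and compound titrations (top 46 uM final, 1:3, 12 points), HLA-B HiBit myoblasts were lysed for either Nano-Glo HiBiT luminescence or CellTiter Glo viability on paired plates.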
# [6] = qHTS to identify inhibitors of the type 1 interferon - major histocompatibility complex class I in skeletal muscle: primary screen against the NCATS Mechanism Interrogation Plate v5.0 (MIPE) Libary (AID 1347411); further: nearly all actives have a fitted effect of over 65% in size
# Method in brief: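 Cells were genome-edited human myoblasts carrying a HiBit tag on endogenous HLA-B. They were treated with IFN-beta (4.0 ng/ml) and titrated compounds (top 46 uM) for 24 hrs before lytic HiBiT detection.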
# [7] = target: Glutathione peroxidase 1 (Homo sapiens) (UniProt P07203); experiment: Primary qHTS Assay for Inhibitors of Recombinant Selenoprotein Glutathione Peroxidase 1 (GPX1) (AID 1845191); further: nearly all actives have a fitted effect of over 65% in size
# Method in brief: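 GR-coupled assay: compounds preincubated 30 min at room temperature with GPX1, then reaction started with CHP; final 10 nM GPX1, 1 mM GSH, 0.5 mM CHP, 0.5 mM NADPH, 100 nM GR, 0.01% BSA, pH 7.5 Tris buffer. NADPH fluorescence (340/450 nm) read at 0 and 15 min.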
# [8] = Validation of Assay for Modulators of Lamin A Splicing (AID 1459; active means well fitted curve in the direction sought with a large enough effect in the signal ratio; the % refers to the signal ratio;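 further: cells exposed to compound for two days before reading; ratio rise marks activators and ratio drop marks inhibitors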)
# Method in brief: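 Splicing correction read as GFP (500-530 nm) over DsRed2 (575-640 nm) object intensity after 48 h compound exposure of reporter HeLa S3 clones (600 cells/well, 2% FBS medium); ancitabine and cycloheximide titrations, 0.5% DMSO as vehicle.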
# [9] = qHTS Assay for Lipid Storage Modulators (AID 1519; calls by dose curve); conditions: Drosophila S3 cells, BODIPY lipid droplet/cell ratio, laser cytometry, cells loaded with oleic acid; for activity change, negative = inhibition: at 57.5 µM (top of the series)
# Method in brief: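 Cells seeded at 5,000 per well were treated with compounds over a concentration series and loaded with oleic acid (400 uM, as added). Lipid droplet fluorescence (488 nm excitation, 500-530 nm channel) was read by laser-scanning cytometry and normalized to 20 uM Triacsin C.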
# [10] = target: DNA repair nuclease/redox regulator APEX1 (Homo sapiens) (UniProt P27695); experiment: qHTS Validation Assay for Inhibitors of the Human Apurinic/apyrimidinic Endonuclease 1 (APE1) (AID 1705;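 further: TAMRA fluorescence gain over two minutes as APE1 cuts a quenched THF abasic duplex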)
# Method in brief: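 Activity read as rising fluorescence (598 nm emission, 525 nm excitation) from incision of a TAMRA/BHQ-2 duplex carrying a THF abasic site (50 nM). Compound and enzyme sat 15 min at RT before substrate start; signal change between first and third 60-s reads.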
# [11] = Counterscreen for APE1 Inhibitors: Fluorescent Dye Displacement Validation Assay (AID 1707)
# Method in brief: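 Thiazole Orange (250 nM) bound to 50 nM TAMRA-labelled dsDNA with tetrahydrofuran abasic site; displacement by DNA-binding compounds lowers fluorescence. Buffer 50 mM Tris-HCl pH 7.5, 50 mM NaCl, 2 mM MgCl2, 0.01% Tween-20; endpoint read at 480/540 nm.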
# [12] = target: Endonuclease 4 (Escherichia coli (strain K12)) (UniProt P0A6C1); experiment: Counterscreen for APE1 Inhibitors: qHTS Validation Assay for Inhibitors of Endonuclease IV (AID 1708)
# Method in brief: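 Cleavage of a quenched abasic-site DNA duplex (50 nM, 5'-TAMRA, 3'-BHQ-2) by 2 nM enzyme is followed as fluorescence increase. Compounds are preincubated with enzyme 15 min at room temperature before substrate addition.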
# [13] = target: ATP-dependent DNA helicase Q1 (Homo sapiens) (UniProt P46063); experiment: qHTS Validation Assay for Inhibitors of RecQ-Like Dna Helicase 1 (RECQ1) (AID 2353)
# Method in brief: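 50 nM RECQ1T1 preincubated 15 min with compound in Tris pH 8.0 buffer with MgCl2, DTT, Tween-20 and 2.5 ug/ml poly(dI-dC); started with 200 nM TAMRA/BHQ-2 forked duplex and 2 mM ATP. Unwinding read as fluorescence (525/598 nm), two reads 2 h apart.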
# [14] = Validation screen for small molecules that induce DNA re-replication in MCF 10A normal breast cells (AID 463097); further: nearly all actives have a fitted effect of over 60% in size
# Method in brief: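 Read-out is Hoechst total nuclear intensity by fluorescence scanning imager, flagging increased high-DNA-content nuclei. Compounds were incubated with MCF 10A cells for 48 hr (37 C, 5% CO2) before 40 min staining.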
# [15] = Quantitative high throughput screen for delayed death inhibitors of the malarial parasite plastid, 96 hour incubation (AID 488745);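 further: luciferase-expressing P. falciparum in erythrocytes at 2% hematocrit and 0.1% parasitemia; nearly all actives have a fitted effect of over 70% in size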
# Method in brief: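 Growth of reporter-bearing P. falciparum in red cells is measured after 96 h with compound, covering two erythrocytic cycles. Luminescence from the integrated luciferase serves as the growth signal.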
# [16] = Quantitative high throughput screen for delayed death inhibitors of the malarial parasite plastid, 48 hour incubation (AID 488752); further: nearly all actives have a fitted effect of over 65% in size
# Method in brief: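 One parasite generation (48 h, 37 C, 5% CO2) of luciferase-reporter P. falciparum in erythrocytes is run with test compound; decreased luminescence indicates inhibited growth.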
# [17] = target: Transient receptor potential cation channel subfamily V member 1 (Homo sapiens) (UniProt Q8NER1); experiment: HTS Assay for Compounds that Act as Enhancers of the Vanilloid Receptor 1 (AID 488979)
# Method in brief: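 TRPV1 cells loaded with Fluo-8 calcium dye; compound added and Ca2+ signal (ex 480/em 520 nm) followed 3 min, then capsaicin at EC20 added and read 2 more min to detect enhancement.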
# [18] = target: Galactokinase (Homo sapiens) (UniProt P51570); experiment: qHTS Validation Assay for Inhibitors of Human Galactokinase (GALK) (AID 493189)
# Method in brief: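 Inhibition was measured as remaining ATP, detected by luciferase luminescence after a 1 h room-temperature reaction. Final conditions: 5 nM GALK, 100 uM galactose, 35 uM ATP, pH 8.0 HEPES buffer.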
# [19] = Validation screen for small molecules that induce DNA re-replication in SW480 colon adenocarcinoma cells (AID 504364)
# Method in brief: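 Cells are treated 48 hr with test compound, stained 40 min with Hoechst at 37 C, and scanned for nuclear fluorescence; compounds inducing re-replication increase nuclei with elevated intensity.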
# [20] = target: Thyrotropin receptor (Homo sapiens) (UniProt P16473); experiment: qHTS Assay for Antagonists of the Thyroid Stimulating Hormone Receptor (AID 488980)
# Method in brief: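 Inhibition of cAMP raised by EC80 TSH (4 nM final) was read by HTRF, with lysate cAMP competing against cAMP-d2 for cryptate antibody after 30 min at room temperature. The cells were transfected HEK293 held in phosphodiesterase inhibitor RO 20-1724 at 70 uM.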
# [21] = measured here: PEO1 parental Z-AUC
# [22] = measured here: cell count channel max response
# [23] = measured here: lipid channel max response
# Phospholipid hydroperoxide glutathione peroxidase GPX4 (Homo sapiens), sequence (P36969 whole entry, looked up): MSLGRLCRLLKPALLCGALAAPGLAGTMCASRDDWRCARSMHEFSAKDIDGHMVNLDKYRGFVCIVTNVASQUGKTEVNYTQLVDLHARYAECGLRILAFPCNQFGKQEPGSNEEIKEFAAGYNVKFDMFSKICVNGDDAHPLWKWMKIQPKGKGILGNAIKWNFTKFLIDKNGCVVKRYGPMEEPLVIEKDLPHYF
# ATP-dependent DNA helicase Q1 (Homo sapiens), sequence (P46063 whole entry, looked up): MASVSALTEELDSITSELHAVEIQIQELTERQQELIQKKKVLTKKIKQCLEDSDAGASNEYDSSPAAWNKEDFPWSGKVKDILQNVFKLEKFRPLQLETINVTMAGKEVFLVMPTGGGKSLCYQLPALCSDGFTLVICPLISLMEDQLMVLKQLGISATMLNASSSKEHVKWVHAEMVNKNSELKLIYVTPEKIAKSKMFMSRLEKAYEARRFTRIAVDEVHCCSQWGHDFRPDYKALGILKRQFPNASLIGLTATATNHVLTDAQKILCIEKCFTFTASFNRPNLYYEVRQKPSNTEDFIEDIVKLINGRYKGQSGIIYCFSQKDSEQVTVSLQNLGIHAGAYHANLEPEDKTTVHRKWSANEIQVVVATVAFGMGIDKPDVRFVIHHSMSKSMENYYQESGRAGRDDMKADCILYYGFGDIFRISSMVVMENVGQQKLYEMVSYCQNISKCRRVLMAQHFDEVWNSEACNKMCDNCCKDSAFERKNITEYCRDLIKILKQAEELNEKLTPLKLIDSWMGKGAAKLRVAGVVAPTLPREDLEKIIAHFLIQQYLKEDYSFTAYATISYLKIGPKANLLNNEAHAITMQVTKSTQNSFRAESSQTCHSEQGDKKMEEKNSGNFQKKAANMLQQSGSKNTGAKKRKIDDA
# Galactokinase (Homo sapiens), sequence (P51570 whole entry, looked up): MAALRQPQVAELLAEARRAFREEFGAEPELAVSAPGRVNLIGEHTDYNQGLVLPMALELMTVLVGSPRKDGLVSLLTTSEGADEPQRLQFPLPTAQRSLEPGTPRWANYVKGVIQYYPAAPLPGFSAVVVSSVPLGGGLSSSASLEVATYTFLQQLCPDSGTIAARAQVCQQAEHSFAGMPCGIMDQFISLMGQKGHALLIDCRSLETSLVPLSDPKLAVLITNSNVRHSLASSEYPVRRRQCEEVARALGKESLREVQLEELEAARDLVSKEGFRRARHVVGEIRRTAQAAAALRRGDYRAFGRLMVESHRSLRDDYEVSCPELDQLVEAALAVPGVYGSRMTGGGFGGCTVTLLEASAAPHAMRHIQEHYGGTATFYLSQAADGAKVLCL
# DNA repair nuclease/redox regulator APEX1 (Homo sapiens), sequence (P27695 whole entry, looked up): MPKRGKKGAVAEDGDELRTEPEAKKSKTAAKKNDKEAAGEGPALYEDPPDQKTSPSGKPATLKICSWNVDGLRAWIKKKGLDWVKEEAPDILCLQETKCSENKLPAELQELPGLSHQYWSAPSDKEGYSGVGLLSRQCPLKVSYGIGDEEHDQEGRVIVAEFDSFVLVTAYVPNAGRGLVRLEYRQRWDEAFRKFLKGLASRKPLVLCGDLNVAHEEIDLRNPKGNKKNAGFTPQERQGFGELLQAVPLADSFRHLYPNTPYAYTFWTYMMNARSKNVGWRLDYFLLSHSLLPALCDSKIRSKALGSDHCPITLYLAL
# Transient receptor potential cation channel subfamily V member 1 (Homo sapiens), sequence (Q8NER1 whole entry, looked up): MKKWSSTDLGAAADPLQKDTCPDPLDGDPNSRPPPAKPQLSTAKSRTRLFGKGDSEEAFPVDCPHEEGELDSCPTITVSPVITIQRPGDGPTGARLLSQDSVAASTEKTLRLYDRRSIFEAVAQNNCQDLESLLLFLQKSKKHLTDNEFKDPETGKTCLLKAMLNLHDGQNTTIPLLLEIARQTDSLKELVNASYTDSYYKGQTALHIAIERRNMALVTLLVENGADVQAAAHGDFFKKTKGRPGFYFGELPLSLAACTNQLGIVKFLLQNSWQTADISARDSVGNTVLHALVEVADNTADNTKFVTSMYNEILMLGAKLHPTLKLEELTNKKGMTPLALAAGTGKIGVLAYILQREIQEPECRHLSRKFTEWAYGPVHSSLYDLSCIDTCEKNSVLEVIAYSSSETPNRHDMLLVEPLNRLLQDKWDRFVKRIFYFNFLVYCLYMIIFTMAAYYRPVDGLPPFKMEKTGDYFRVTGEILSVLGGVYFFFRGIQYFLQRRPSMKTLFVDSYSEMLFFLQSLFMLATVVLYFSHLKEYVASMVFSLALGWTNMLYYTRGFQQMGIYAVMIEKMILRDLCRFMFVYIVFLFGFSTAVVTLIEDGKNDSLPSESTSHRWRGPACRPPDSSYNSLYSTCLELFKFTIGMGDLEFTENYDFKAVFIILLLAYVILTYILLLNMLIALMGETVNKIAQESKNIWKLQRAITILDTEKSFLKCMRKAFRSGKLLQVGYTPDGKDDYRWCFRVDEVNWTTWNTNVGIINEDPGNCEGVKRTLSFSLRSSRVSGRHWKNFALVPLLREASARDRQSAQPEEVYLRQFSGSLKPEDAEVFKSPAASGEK
# Glutathione peroxidase 1 (Homo sapiens), sequence (P07203 whole entry, looked up): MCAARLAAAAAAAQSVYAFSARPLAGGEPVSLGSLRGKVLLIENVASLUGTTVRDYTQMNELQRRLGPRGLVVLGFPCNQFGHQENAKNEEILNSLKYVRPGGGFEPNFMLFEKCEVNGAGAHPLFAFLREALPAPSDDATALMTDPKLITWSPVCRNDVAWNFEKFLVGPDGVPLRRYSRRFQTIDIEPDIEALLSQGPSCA
# Thyrotropin receptor (Homo sapiens), sequence (P16473 whole entry, looked up): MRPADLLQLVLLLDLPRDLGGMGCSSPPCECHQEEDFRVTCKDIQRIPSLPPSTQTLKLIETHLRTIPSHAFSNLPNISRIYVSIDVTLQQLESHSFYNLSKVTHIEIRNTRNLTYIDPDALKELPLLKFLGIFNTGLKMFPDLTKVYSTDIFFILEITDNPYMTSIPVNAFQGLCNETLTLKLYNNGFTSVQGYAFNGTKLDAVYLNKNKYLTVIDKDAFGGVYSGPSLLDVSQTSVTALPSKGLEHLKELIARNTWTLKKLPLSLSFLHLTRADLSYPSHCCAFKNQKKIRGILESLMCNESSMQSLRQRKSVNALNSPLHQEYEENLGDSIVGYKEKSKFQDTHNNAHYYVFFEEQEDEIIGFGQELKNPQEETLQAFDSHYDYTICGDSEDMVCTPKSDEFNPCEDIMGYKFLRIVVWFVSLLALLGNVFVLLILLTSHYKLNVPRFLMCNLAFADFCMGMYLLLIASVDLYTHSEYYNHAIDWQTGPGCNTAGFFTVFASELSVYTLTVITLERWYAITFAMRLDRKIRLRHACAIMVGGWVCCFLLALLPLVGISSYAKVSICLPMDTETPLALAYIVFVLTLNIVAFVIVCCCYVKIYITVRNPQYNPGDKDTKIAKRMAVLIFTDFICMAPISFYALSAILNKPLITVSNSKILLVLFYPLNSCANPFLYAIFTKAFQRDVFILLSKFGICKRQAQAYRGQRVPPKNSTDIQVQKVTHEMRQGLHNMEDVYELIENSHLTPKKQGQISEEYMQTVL
smiles,measurement,setting,value
CO[C@@H]1[C@@H](O)[C@H](O)[C@@H](n2c3c(Cl)cccc3c3c4c(c5c6cccc(Cl)c6[nH]c5c32)C(=O)NC4=O)O[C@H]1CO,Potency,[1],934 nM (active)
same,Potency,[2],525 nM (active)
same,Potency,[3],inactive
same,Z-AUC,[4],-0.593 (inactive)
same,Z-AUC,[4]; [21],-0.854
same,Z-AUC,[4]; measured here: PEO4 Z-AUC,-0.743
same,Potency,[5]; HiBiT,4970 nM (active)
same,"activity change, negative = inhibition",[5],-21.4% (inactive)
Cc1nc2cccc(N)c2c(=O)n1C1CCC(=O)NC1=O (stereo unspecified),Potency,[6],inactive
same,Potency,[7],inactive
same,Potency,[3],inactive
same,Z-AUC,[4],1.24 (inactive)
same,Z-AUC,[4]; [21],1.14
same,Z-AUC,[4]; measured here: PEO4 Z-AUC,1.38
COc1nnc2ccc(N3CCC(c4ccc(OCCN5CCN(C)C(=O)[C@H]5C)cc4)CC3)nn12,Potency,[1],66.1 nM (active)
same,Potency,[2],52.5 nM (active)
same,Potency,[4],195 nM (active)
same,Z-AUC,[4]; [21],-1.72
same,Z-AUC,[4]; measured here: PEO4 Z-AUC,-1.83
same,"activity change, negative = inhibition",[5],14.1% (inactive)
Cc1cn([C@H]2C[C@@H](N=[N+]=[N-])[C@@H](CO)O2)c(=O)[nH]c1=O,outcome,[8],inactive
same,"activity change, negative = inhibition",[9],0.117% (inactive)
same,max response,[9]; [22],-9.17%
same,max response,[9]; [23],-8.16%
same,Potency,[10],inactive
same,Potency,[11],inactive
same,outcome,[12],inactive
same,Potency,[13],inactive
same,outcome,[14],inactive
same,Potency,[15],inactive
same,Potency,[16],inactive
same,outcome,[17],inactive
same,outcome,[18],inactive
same,outcome,[19],inactive
Cn1cc(-c2ccc(-c3cncc(Cl)c3N3CCC4(CCNC4=O)CC3)cc2)cn1,Potency,[1],8330 nM (active)
same,Potency,[2],833 nM (active)
same,Potency,[7],inactive
same,Potency,[3],inactive
same,Z-AUC,[4],-1.1 (inactive)
same,Z-AUC,[4]; [21],-0.614
same,Z-AUC,[4]; measured here: PEO4 Z-AUC,-1.18
same,"activity change, negative = inhibition",[5],-3.23% (inactive)
CNC(=O)[C@H]1O[C@@H](n2cnc3c(NCc4cccc(I)c4)ncnc32)[C@H](O)[C@H]1O,outcome,[8],inactive
same,"activity change, negative = inhibition",[9],1.11% (inactive)
same,max response,[9]; [22],54.7%
same,max response,[9]; [23],56.8%
same,Potency,[10],inactive
same,Potency,[11],inactive
same,outcome,[12],inactive
same,Potency,[13],inactive
same,outcome,[14],inactive
same,Potency,[15],inactive
same,Potency,[16],inactive
same,outcome,[20],inactive
same,outcome,[18],inactive
same,outcome,[19],inactive
CC(C)C1NC(=O)[C@H](CCCCN)NC(=O)[C@@H](Cc2c[nH]c3ccccc23)NC(=O)[C@H](Cc2ccc(O)cc2)NC(=O)[C@H](C)N(C)C(=O)[C@H](Cc2ccccc2)NC1=O (stereo partly specified),outcome,[8],inactive
same,"activity change, negative = inhibition",[9],0.502% (inactive)
same,max response,[9]; [22],25.5%
same,max response,[9]; [23],23%
same,Potency,[10],inactive
same,Potency,[11],inactive
same,outcome,[12],inactive
same,Potency,[13],inactive
same,outcome,[14],inactive
same,Potency,[15],inactive
same,Potency,[16],inactive
same,outcome,[17],inactive
same,outcome,[20],inactive
same,outcome,[18],inactive
same,outcome,[19],inactive
